This passage reports Potency and outcome results from PubChem BioAssay (NCATS).

Test [1] addresses DNA repair nuclease/redox regulator APEX1 (Homo sapiens) (UniProt P27695). Put plainly: qHTS Validation Assay for Inhibitors of the Human Apurinic/apyrimidinic Endonuclease 1 (APE1) (AID 1705; also: potency is read from the fitted curve at half-maximal effect). In a few lines: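 Substrate: 50 nM final fluorophore/quencher THF-abasic duplex. Enzyme preincubated with compounds 15 min, RT. Progress derived from fluorescence difference, third minus first kinetic read.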

Test [2] in a line: Counterscreen for APE1 Inhibitors: Fluorescent Dye Displacement Validation Assay (AID 1707). Also: potency is read from the fitted curve at half-maximal effect. The gist of the method:
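Thiazole Orange displacement from dsDNA: 250 nM ThO with 50 nM TAMRA-labelled abasic-site (tetrahydrofuran) duplex in 50 mM Tris-HCl pH7.5, 50mM NaCl, 2 mM MgCl2, 0.01% Tween-20. Loss of endpoint fluorescence (ex 480 nm, em 540 nm) flags DNA binders.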

Test [3] addresses Endonuclease 4 (Escherichia coli (strain K12)) (UniProt P0A6C1). Put plainly: Counterscreen for APE1 Inhibitors: qHTS Validation Assay for Inhibitors of Endonuclease IV (AID 1708). In a few lines: (§1)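 Cleavage of a quenched abasic-site DNA duplex (50 nM, 5'-TAMRA, 3'-BHQ-2) by 2 nM enzyme is followed as fluorescence increase. Compounds are preincubated with enzyme 15 min at room temperature before substrate addition.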

The nature of test [4]: qHTS for differential inhibitors of proliferation of Plasmodium falciparum line 7G8 (AID 1815).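 Also: parasite growth measured after three days of incubation.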 Also: potency is read from the fitted curve at half-maximal effect.
Test [5] can be described thus: qHTS for differential inhibitors of proliferation of Plasmodium falciparum line GB4 (AID 1816).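 Also: parasite growth measured after 72 h incubation.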 Also: potency is read from the fitted curve at half-maximal effect. The conditions noted are these: Potency: Plasmodium falciparum GB4 proliferation inhibition.
Test [6] can be described thus: qHTS for differential inhibitors of proliferation of Plasmodium falciparum line 3D7 (AID 1876). Also: potency is read from the fitted curve at half-maximal effect.
Test [7] can be described thus: qHTS for differential inhibitors of proliferation of Plasmodium falciparum line D10 (AID 1877).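 Also: parasites grown with compound for 72 h before DNA staining.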 Also: potency is read from the fitted curve at half-maximal effect.
The nature of test [8]: qHTS for differential inhibitors of proliferation of Plasmodium falciparum line Dd2 (AID 1882). Also: nearly all actives have a fitted effect of over 65% in size. Also: potency is read from the fitted curve at half-maximal effect. The settings on record: Potency: Plasmodium falciparum Dd2 proliferation inhibition. In a few lines:
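SYBR Green I DNA fluorescence read-out, ex 485/em 535 nm. Signals were normalized to 0.29 uM artemisinin and DMSO wells, then corrected using vehicle-only plates flanking each stack. Parasite growth ran 72 h in erythrocytes before lysis.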

A short description of test [9]: qHTS for differential inhibitors of proliferation of Plasmodium falciparum line W2 (AID 1883).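 Also: parasites grown with compound for 72 h before lysis and staining.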 Also: potency is read from the fitted curve at half-maximal effect. The conditions noted are these: Potency: Plasmodium falciparum W2 proliferation inhibition.
A short description of test [10]: qHTS for differential inhibitors of proliferation of Plasmodium falciparum line HB3 (AID 1886).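 Also: parasites grown with compound for 72 h before SYBR Green readout.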 Also: potency is read from the fitted curve at half-maximal effect. The conditions noted are these: Potency: Plasmodium falciparum HB3 proliferation inhibition.
Test [11] can be described thus: qHTS Assay for Modulators of Human Peripheral Myelin Protein 22 (PMP22) Expression/Activity (AID 1967; active = well fitted curve in the direction sought with a large enough effect in the signal ratio; the % refers to the signal ratio). The gist of the method: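 Engineered MSC80 cells, Pmp22-promoter green and EF-alpha red luciferase reporters; 24h compound treatment at 37 °C. Concentration-response fits on green, red and ratio signals, each overlap-corrected, with %Activity normalized to untreated wells.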

The target in test [12] is ATP-dependent DNA helicase Q1 (Homo sapiens) (UniProt P46063). Put plainly: qHTS Validation Assay for Inhibitors of RecQ-Like Dna Helicase 1 (RECQ1) (AID 2353). The gist of the method:
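50 nM RECQ1T1 preincubated 15 min with compound in Tris pH 8.0 buffer with MgCl2, DTT, Tween-20 and 2.5 ug/ml poly(dI-dC); started with 200 nM TAMRA/BHQ-2 forked duplex and 2 mM ATP. Unwinding read as fluorescence (525/598 nm), two reads 2 h apart.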

Test [13] deals with RecQ-like DNA helicase BLM (Homo sapiens) (UniProt P54132). Put plainly: qHTS Validation Assay for Inhibitors of Bloom's syndrome helicase (BLM) (AID 2364). In a few lines: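 50 nM BLM preincubated 15 min at room temperature with compound in pH 8.0 Tris buffer containing 2.5 ug/ml poly(dI-dC); started with 200 nM TAMRA/BHQ-2 forked duplex and 2 mM ATP (final). Unwinding read as TAMRA fluorescence increase, two reads 2 h apart.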

The target of test [14] is Endonuclease 4 (Escherichia coli (strain K12)) (UniProt P0A6C1). Put plainly: Counterscreen for APE1 Inhibitors: qHTS Assay for Inhibitors of Endonuclease IV (AID 2565). Also: potency is read from the fitted curve at half-maximal effect. In a few lines:
as §1

Test [15] concerns the target DNA repair nuclease/redox regulator APEX1 (Homo sapiens) (UniProt P27695). Put plainly: Confirmation qHTS Assay for Inhibitors of the Human Apurinic/apyrimidinic Endonuclease 1 (APE1) (AID 2572). Also: potency is read from the fitted curve at half-maximal effect; nearly all actives have a fitted effect of over 30% in size. The gist of the method: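 Readout: kinetic fluorescence (Ex 525, Em 598 nm) from APE1 incision of a 5'-TAMRA, 3'-BHQ-2 duplex containing a THF abasic site at 50 nM final. Compound preincubation 15 min, room temperature.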

Test [16] in a line: Cytometric Cell-Based qHTS for Inhibitors of the mTORC1 Signaling Pathway in MEF (Tsc2-/-, p53-/-) Cells (AID 2660).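 Also: percent of cells above a phospho-rpS6 to PI ratio cutoff in each well; series mostly up to about 38 µM.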 The gist of the method:
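Readout: Alexa-488 phospho-rpS6 (Ser235/236) intensity divided by PI intensity, thresholded against 7.5 nM rapamycin wells and reported as % positive cells. PI cell count served as the viability measure. Compound exposure was 24 hrs at 37 degree Celsius.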

The nature of test [17]: High Content Imaging Cell-Based qHTS for Inhibitors of the mTORC1 Signaling Pathway in MEF (Tsc2-/-, p53-/-) Cells (AID 2666). The gist of the method: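 Phospho-rpS6 (Ser235/236) immunofluorescence, normalized and scored as % positive cells using rapamycin and DMSO controls, was read in empty-vector Tsc2-/-, p53-/- MEFs after 24 h compound exposure at 37 C; propidium iodide counted cells.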

Test [18] is described as follows: High Content Imaging Cell-Based qHTS for Inhibitors of the mTORC1 Signaling Pathway in MEF Cells (AID 2667).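 Also: Tsc2-/- p53-/- MEFs stably re-expressing wild-type Tsc2 exposed 24 h; series mostly up to about 38 µM.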 In a few lines:
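WT MEFs (Tsc2-/-, p53-/- re-expressing Tsc2), in DMEM + 10% FBS, were treated with compound for 24 h at 37 C. Cells were then fixed and stained for phospho-rpS6 Ser235/236 with propidium iodide as cell count. Values are % positive cells, with thresholds set against rapamycin-treated cells.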

Test [19] concerns the target Ferritin light chain (Equus caballus) (UniProt P02791). Put plainly: qHTS Validation Assay for Identification of Novel General Anesthetics (AID 2323). Also: series mostly up to about 77 µM. In a few lines:
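Normalized fluorescence response, scaled between free 1-AMA and 1-AMA/apoferritin complex, fitted to a four-parameter Hill equation for concentration-effect values. Binding mix: 10 uM horse-spleen apoferritin, 50% saturated 1-AMA in PBS; read 380/535 nm after 10 min.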

Molecules are shown by their SMILES. Records with an inconclusive call do not appear. The list shows a part of the results. Active and inactive are the calls of the source. Unless noted, calls follow the shape of the dose curve; as a rule, active = well fitted curve in the direction sought with a large enough effect; inconclusive = small, poorly fitted or top-dose-only effect, or another doubt; inactive = no such curve, though single readings can be large; an effect the other way counts as inactive or inconclusive.

ATP-dependent DNA helicase Q1 (Homo sapiens), sequence (P46063 whole entry, looked up): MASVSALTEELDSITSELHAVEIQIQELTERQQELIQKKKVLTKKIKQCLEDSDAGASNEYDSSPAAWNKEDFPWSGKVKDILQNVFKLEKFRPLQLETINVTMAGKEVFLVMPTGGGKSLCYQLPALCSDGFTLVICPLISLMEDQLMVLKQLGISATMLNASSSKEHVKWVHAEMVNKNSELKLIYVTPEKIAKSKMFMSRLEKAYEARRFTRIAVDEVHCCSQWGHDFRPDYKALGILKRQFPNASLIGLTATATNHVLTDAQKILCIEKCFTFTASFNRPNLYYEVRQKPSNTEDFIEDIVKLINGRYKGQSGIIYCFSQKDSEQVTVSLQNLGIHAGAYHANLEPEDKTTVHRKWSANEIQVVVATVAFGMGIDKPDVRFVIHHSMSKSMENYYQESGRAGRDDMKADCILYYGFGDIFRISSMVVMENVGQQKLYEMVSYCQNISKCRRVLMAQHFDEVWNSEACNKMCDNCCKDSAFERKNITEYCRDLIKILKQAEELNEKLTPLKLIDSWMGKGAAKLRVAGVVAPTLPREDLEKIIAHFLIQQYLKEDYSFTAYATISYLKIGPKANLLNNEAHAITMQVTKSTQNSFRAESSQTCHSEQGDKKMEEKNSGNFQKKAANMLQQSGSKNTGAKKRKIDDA
RecQ-like DNA helicase BLM (Homo sapiens), sequence (P54132 whole entry, looked up): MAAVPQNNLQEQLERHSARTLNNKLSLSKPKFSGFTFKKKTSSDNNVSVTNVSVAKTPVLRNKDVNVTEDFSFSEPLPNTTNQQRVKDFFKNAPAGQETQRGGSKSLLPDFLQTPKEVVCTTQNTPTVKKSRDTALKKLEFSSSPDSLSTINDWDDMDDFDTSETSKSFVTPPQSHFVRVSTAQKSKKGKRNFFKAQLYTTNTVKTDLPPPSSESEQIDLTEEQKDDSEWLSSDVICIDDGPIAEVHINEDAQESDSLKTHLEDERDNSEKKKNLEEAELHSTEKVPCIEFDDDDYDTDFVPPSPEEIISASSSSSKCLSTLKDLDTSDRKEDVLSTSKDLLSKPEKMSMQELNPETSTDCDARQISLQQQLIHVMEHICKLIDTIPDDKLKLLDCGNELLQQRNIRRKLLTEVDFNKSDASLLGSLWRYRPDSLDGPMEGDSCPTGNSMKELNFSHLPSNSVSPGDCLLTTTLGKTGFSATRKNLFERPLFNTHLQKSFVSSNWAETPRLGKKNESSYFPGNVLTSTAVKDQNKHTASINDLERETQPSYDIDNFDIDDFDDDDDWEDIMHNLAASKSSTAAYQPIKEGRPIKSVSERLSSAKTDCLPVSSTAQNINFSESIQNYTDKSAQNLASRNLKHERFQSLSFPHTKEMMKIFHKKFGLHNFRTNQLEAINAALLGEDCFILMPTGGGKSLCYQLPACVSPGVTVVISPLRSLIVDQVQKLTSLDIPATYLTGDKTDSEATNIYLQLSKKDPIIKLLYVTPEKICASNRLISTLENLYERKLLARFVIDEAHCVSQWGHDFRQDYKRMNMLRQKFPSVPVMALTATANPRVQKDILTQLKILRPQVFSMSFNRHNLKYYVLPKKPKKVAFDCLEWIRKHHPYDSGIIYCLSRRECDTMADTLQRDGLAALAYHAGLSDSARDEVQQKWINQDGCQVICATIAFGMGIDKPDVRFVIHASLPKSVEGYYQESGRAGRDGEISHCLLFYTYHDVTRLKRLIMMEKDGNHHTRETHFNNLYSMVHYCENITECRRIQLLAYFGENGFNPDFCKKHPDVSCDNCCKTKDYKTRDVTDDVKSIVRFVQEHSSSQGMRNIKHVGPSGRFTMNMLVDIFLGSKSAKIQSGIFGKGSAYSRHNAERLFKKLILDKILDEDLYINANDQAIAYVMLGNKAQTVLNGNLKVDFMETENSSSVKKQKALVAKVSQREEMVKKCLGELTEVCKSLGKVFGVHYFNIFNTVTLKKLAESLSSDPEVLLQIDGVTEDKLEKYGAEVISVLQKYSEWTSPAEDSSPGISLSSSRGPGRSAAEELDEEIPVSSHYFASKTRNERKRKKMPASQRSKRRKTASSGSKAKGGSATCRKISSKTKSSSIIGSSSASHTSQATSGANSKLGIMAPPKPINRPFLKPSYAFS
Ferritin light chain (Equus caballus), sequence (P02791 2-175 limits assumed): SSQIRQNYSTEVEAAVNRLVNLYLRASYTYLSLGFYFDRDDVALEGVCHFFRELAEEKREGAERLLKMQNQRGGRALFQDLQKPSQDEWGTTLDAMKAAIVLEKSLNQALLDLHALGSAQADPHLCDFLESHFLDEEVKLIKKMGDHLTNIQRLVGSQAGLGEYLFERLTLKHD
DNA repair nuclease/redox regulator APEX1 (Homo sapiens), sequence (P27695 whole entry, looked up): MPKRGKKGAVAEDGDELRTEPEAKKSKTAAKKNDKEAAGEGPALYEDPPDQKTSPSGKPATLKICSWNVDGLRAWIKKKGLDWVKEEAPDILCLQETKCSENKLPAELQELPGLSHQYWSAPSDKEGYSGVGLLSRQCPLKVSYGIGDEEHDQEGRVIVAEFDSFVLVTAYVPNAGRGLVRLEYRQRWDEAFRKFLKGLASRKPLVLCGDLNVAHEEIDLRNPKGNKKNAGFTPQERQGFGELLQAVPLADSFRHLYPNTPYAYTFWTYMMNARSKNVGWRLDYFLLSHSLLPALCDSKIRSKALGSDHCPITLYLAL

`C[N+](C)(CCCCCC[N+](C)(C)CCCN1C(=O)c2cccc3cccc(c23)C1=O)CCCN1C(=O)c2cccc3cccc(c23)C1=O`: the Potency is 3.55 µM (active) in test [1]; 5.62 µM (active) in test [2]; 0.794 µM (active) in test [4]; 0.316 µM (active) in [5]; 0.0631 µM (active) in test [6]; 0.631 µM (active) in test [7]. Further, the Potency was 2.24 µM (active) in test [8]; 0.631 µM (active) in [9]; 0.562 µM (active) in test [10]; 3.55 µM (active) in test [14]; 4.47 µM (active) in [15]. Moreover, the Potency entry in [3], in test [12], in test [13], in test [17] and in test [18] was “inactive” in each case. The result in [11] and in test [16] was inactive.

On to `CCCCN1CCC(n2c(=O)[nH]c3ccccc32)CC1`, for which the Potency entry in test [1], in [2], in [4], in test [5], in test [6] and in test [7] was “inactive” in each case. Further, the Potency entry in test [8], in test [10], in [19], in [12], in test [13] and in test [17] was “inactive” each time. Also, the Potency entry in test [18] was “inactive”. Further, the Potency in test [9] is 8.91 µM (active). For the same compound, in test [16], the result was inactive.

For the compound `CN1CCC[C@H]1c1cccnc1`, the Potency entry in [1], in test [2], in test [4], in test [5], in test [6] and in [7] was “inactive” throughout. Moreover, the Potency entry in [8], in test [9], in [10], in test [19], in [12] and in [17] was “inactive” in each case. Also, the Potency entry in test [18] was “inactive”. In addition, the outcome in test [11] and in [16] was inactive.

As to `NCCCCCCCCCCN`, the Potency entry in test [1], in [2], in test [4], in test [5], in test [6] and in test [7] was “inactive” throughout. Moreover, the Potency entry in [8], in test [10], in test [19], in test [12], in test [13] and in test [17] was “inactive” throughout. The Potency entry in [18] is “inactive”. Also, the outcome in [11] and in [16] was inactive.

For `CC(=O)SCC[N+](C)(C)C`, the Potency result in test [1], in [2], in [4], in [5], in test [6] and in test [7] was “inactive” each time. Further, the Potency result in [8], in [9], in test [10], in test [19], in test [12] and in test [17] was “inactive” in each case. The Potency result in test [18] was “inactive”. Besides, the result in [11] and in [16] was inactive.

`O=C(O)[C@@H]1C[C@H](C(=O)O)N1`: the Potency entry in [1], in test [2], in test [4], in test [5], in [6] and in test [7] was “inactive” each time. Also, the Potency entry in test [8], in test [9], in [10], in test [19], in test [12] and in test [17] was “inactive” each time. Also, the Potency entry in test [18] is “inactive”. In test [16], the compound was called inactive.

Consider `CC(C)(C=O)Cc1cc(C(C)(C)C)c(O)c(C(C)(C)C)c1`, for which the Potency entry in test [1], in test [2], in [4], in test [5], in [6] and in test [7] was “inactive” in each case. Also, the Potency entry in [8], in [9], in test [10], in test [12], in test [17] and in test [18] was “inactive” each time. Besides, the result in test [16] was inactive.

For the compound `CN[C@H](CC(C)C)C(=O)N[C@H]1C(=O)N[C@@H](CC(N)=O)C(=O)N[C@H]2C(=O)N[C@H]3C(=O)N[C@H](C(=O)N[C@H](C(=O)O)c4cc(O)cc(O)c4-c4cc3ccc4O)[C@H](O)c3ccc(c(Cl)c3)Oc3cc2cc(c3O[C@@H]2O[C@H](CO)[C@@H](O)[C@H](O)[C@H]2O[C@H]2C[C@](C)(N)[C@H](O)[C@H](C)O2)Oc2ccc(cc2Cl)[C@H]1O`, the Potency entry in [1], in [2], in test [4], in [5], in test [6] and in test [7] was “inactive” in each case. The Potency entry in test [8], in test [9], in test [10], in test [19], in test [12] and in [13] was “inactive” throughout. Also, in test [11], the outcome was inactive.
